p53ts 39C tox: qHTS Screen for Compounds that Selectively Target Cancer Cells with p53 Mutations: Cytotoxicity of p53ts Cells at the Nonpermissive Temperature | Potency, µM (series often up to 46.1 µM), for the others: at the top dose activity change, negative = cell killing, hits mostly cytotoxic | H1299-p53A138V viability at 39C, ATP luminescence, 24 h | 130,000 tested, 1.5% active; further: on the % scale 0 is the no-effect control and ±100 the full control effect; nearly all actives have a fitted effect of over 55% in size
IkB signaling: IkB Signaling; ABC-DLBCL IkBa-CBG/CBR dual luciferase ratio, 4 h; response scale: scaled: untreated 0%, proteasome inhibitor 100%; Potency, µM (highest dose often 57.1 µM), for the others: at the highest dose IkBa stabilization activation; 110,000 tested, 0.04% active; active means well fitted curve in the direction sought with a large enough effect in the signal ratio, not every such curve was filed as active; inconclusive means small, poorly fitted or top-dose-only effect, or a change in a side signal; the % refers to the signal ratio;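 further: the direction sought is a rising ratio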
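Luminescence ratio of IκBα-fused green versus native red beetle luciferase in OCI-Ly3 cells, 4 h post-doxycycline with compound; red signal alone, scaled from basal (0%) to zero light (-100%), flagged nonspecific or cytotoxic effects.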
p53ts 32C kill: qHTS Screen for Compounds that Selectively Target Cancer Cells with p53 Mutations: Cytotoxicity of p53ts Cells at the Permissive Temperature; Potency, µM (top dose mostly 46.1 µM), for inactives: top-dose activity change, negative = cytotoxicity, hits mostly cytotoxic; H1299-p53A138V at 32C, ATP luminescence viability, 24 h; AID 924, 2007; 130,000 tested, 0.93% active;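 further: 0% = DMSO and -100% = full killing by reference compound; nearly all actives have a fitted effect of over 55% in size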
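ATP-content luminescence (ATPlite) read-out after 24 h compound exposure at 32C in H1299-p53A138V cells (600/well). Tested up to 46 uM. Normalized to DMSO (0%) and 100 uM tamoxifen (100% killing); Hill-fit AC50.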
Peg3 imprint: qHTS Assay for Compounds that Induce Erasure of Genomic Imprints; mouse ES Peg3-LacZ reporter, beta-gal luminescence, 40 h; Potency, µM (doses to about 60.7 µM), for the others: at the highest dose activity change, positive = activation, usual class: activators; 110,000 tested, 0.02% active; AID 1948, 2009
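Each well holds 300 Peg3LacZ-Neo (maternal) female ES cells incubated 40 h at 37C, 5% CO2. LacZ is measured by BetaGlo luminescence, with AC50 and maximum efficacy derived from dose-response curves.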
* hit, by the source's call; ! = not active in a repeat; [ ] = remark or other dose. Shown are actives, neighbours in structure and some others; about 1.7% of the full set was active somewhere. Unless noted, the call rests on the fitted dose curve; in most records, active means well fitted curve in the direction sought with a large enough effect; inconclusive means small, poorly fitted or top-dose-only effect, or another doubt; inactive means no such curve, though single readings can be large; an effect the other way counts as inactive or inconclusive. Potency means the concentration at half of the fitted maximal effect.

How did CCCCOC(=O)Nc1ccc(C(=O)OCCC)cc1 do in these assays?
p53ts 39C tox: 1%; IkB signaling: 6%; p53ts 32C kill: 1%; Peg3 imprint: -18%

Results for Cc1ccccc1C(=O)Nc1cccc(NC(=O)c2ccc(C(C)(C)C)cc2)c1 ?
p53ts 39C tox: 13µM*; IkB signaling: 17%; p53ts 32C kill: 10µM*; Peg3 imprint: -24%[10.9 µM]

How did CCc1ccc2oc(-c3cc(N=Cc4cccc(OC)c4O)ccc3O)nc2c1 do in these assays?
p53ts 39C tox: 10µM*; IkB signaling: inconclusive; p53ts 32C kill: 10µM*; Peg3 imprint: -73%

How did CCOC(=O)N1CCN(Cc2nc3cc(NC(=O)c4ccc([N+](=O)[O-])cc4)ccc3n2C(C)C)CC1 do in these assays?
p53ts 39C tox: -30%; IkB signaling: inconclusive; p53ts 32C kill: inconclusive; Peg3 imprint: -6%[10.9 µM]

Results for COc1ccc(OC)c(S(=O)(=O)Nc2ccc(C(N)=O)cc2)c1 ?
p53ts 39C tox: 10%; IkB signaling: 3%; p53ts 32C kill: 7%; Peg3 imprint: 0%

How did CCOc1ccc(Nc2nc(-c3cccc(Cl)c3)c3c(n2)-c2ccccc2OC3)cc1 do in these assays?
p53ts 39C tox: 10µM*; IkB signaling: -5%; p53ts 32C kill: inconclusive; Peg3 imprint: -33%[10.9 µM]

What do the screens show for `Cc1nnc(SCC(=O)Nc2nsc(-c3ccccc3)n2)s1`?
p53ts 39C tox: 11%; IkB signaling: 2%; p53ts 32C kill: 13%; Peg3 imprint: -5%

How did Nc1ccc(-c2cnc(-c3ccc(N)cc3)nc2)cc1 do in these assays?
p53ts 39C tox: 10µM*; IkB signaling: inconclusive; p53ts 32C kill: 10µM*; Peg3 imprint: -25%

What do the screens show for `CCOC(=O)c1ccc(NC(=O)Cc2coc3cc(C)cc(C)c23)cc1`?
p53ts 39C tox: -22%; IkB signaling: 1%; p53ts 32C kill: -1%; Peg3 imprint: -17%[10.9 µM]

Results for O=c1cc(-c2ccccc2)[nH]n1-c1nc2ccccc2s1 ?
p53ts 39C tox: inconclusive; IkB signaling: inconclusive; p53ts 32C kill: inconclusive; Peg3 imprint: -17%

How did CCOc1ccc(NC(=O)c2ncn(-c3ccccc3)n2)cc1 do in these assays?
p53ts 39C tox: -23%; IkB signaling: inconclusive; p53ts 32C kill: -12%; Peg3 imprint: -7%[10.9 µM]

Results for O=C(N/N=C/c1cccs1)c1ccc2c(c1)OCO2 ?
p53ts 39C tox: 10µM*; p53ts 32C kill: 8.9µM*

What do the screens show for `CCN(CC)S(=O)(=O)c1ccc(NC(=O)c2ccccn2)cc1`?
p53ts 39C tox: -12%; IkB signaling: 1%; p53ts 32C kill: 11%; Peg3 imprint: -71%

Results for CCN1CCN(CCC(=O)Nc2ccccc2OC)CC1 ?
p53ts 39C tox: 3%; IkB signaling: 1%; p53ts 32C kill: -6%; Peg3 imprint: -10%

How did CCCCC(=O)Nc1ccc2c(c1)nc1n2CCSC1 do in these assays?
p53ts 39C tox: inconclusive; IkB signaling: -3%; p53ts 32C kill: inconclusive; Peg3 imprint: -15%

Results for O=C(NC1CCCC1)c1cc(Nc2cccc(C(F)(F)F)c2)nc2ccccc12 ?
p53ts 39C tox: -11%; IkB signaling: inconclusive; p53ts 32C kill: -24%; Peg3 imprint: -7%[10.9 µM]

How did CCOc1ccccc1NC(=O)N1CCN(Cc2nc3ccc(C)cc3o2)CC1 do in these assays?
p53ts 39C tox: -12%; IkB signaling: inconclusive; p53ts 32C kill: -4%; Peg3 imprint: 7%[10.9 µM]

What do the screens show for `Cc1cc(C(=O)COC(=O)c2n[nH]c3ccccc23)c(C)n1C`?
p53ts 39C tox: 3.2µM*; IkB signaling: inconclusive; p53ts 32C kill: 2.5µM*; Peg3 imprint: -64%

How did Cc1ccc2nc(NC(=O)c3cccs3)sc2c1 do in these assays?
p53ts 39C tox: 7.9µM*; IkB signaling: inconclusive; p53ts 32C kill: inconclusive

Results for COc1cccc(NC(=O)CSc2nnc(-c3cc(C)n(-c4ccccc4)c3C)o2)c1 ?
p53ts 39C tox: 20µM*; IkB signaling: inconclusive; p53ts 32C kill: -23%; Peg3 imprint: -61%

What do the screens show for `COc1cccc(Cn2c(=O)cnc3cnc(N(C)C)nc32)c1`?
p53ts 39C tox: -3%; IkB signaling: -3%[11.4 µM]; p53ts 32C kill: -4%; Peg3 imprint: inconclusive

How did O=C(Cc1ccc(F)cc1)NCCc1csc(-c2ccc(C(F)(F)F)cc2)n1 do in these assays?
p53ts 39C tox: 20µM*; IkB signaling: -3%; p53ts 32C kill: 5%; Peg3 imprint: 12%[10.9 µM]

What do the screens show for `CSC(=[SH+])N=N/C(=C1/C=CC=CN1)c1ccccn1.[Cu][Br]`?
Peg3 imprint: -65%[10.9 µM]

Results for COCCCN1C(=O)c2[nH]nc(-c3ccccc3O)c2C1c1ccc(OCc2ccccc2)cc1 (centres undefined) ?
p53ts 39C tox: 13µM*; IkB signaling: inconclusive; p53ts 32C kill: 25%; Peg3 imprint: -8%[10.9 µM]

How did O=C(O)c1ccc2cc(-c3ccc(O)c(C45CC6CC(CC(C6)C4)C5)c3)ccc2c1 do in these assays?
p53ts 39C tox: inconclusive; p53ts 32C kill: 20µM*; Peg3 imprint: -27%

How did CCOC(=O)CSc1nc2ccc(NC(=O)c3ccc(C)cc3)cc2s1 do in these assays?
p53ts 39C tox: 10µM*; IkB signaling: inconclusive; p53ts 32C kill: 13µM*; Peg3 imprint: 14%[10.9 µM]

What do the screens show for `NCCCCNS(=O)(=O)c1cccc2c(Cl)cccc12`?
p53ts 39C tox: 16µM*; IkB signaling: -8%; p53ts 32C kill: 13%; Peg3 imprint: -24%

How did CN1CCN(CCCN2c3ccccc3Sc3ccc(Cl)cc32)CC1 do in these assays?
p53ts 39C tox: 20µM*; IkB signaling: 0%[25.6 µM]; p53ts 32C kill: 16µM*!; Peg3 imprint: -24%

Results for COc1cccc(-c2cc(C(=O)Nc3cccc(O)c3)no2)c1 ?
p53ts 39C tox: 3.2µM*; IkB signaling: inconclusive; p53ts 32C kill: 2.5µM*; Peg3 imprint: -73%

Results for CCCOC(=O)Nc1ccc(N2CCCCC2)cc1 ?
p53ts 39C tox: 16µM*; IkB signaling: 1%; p53ts 32C kill: 13µM*; Peg3 imprint: -44%

How did Cc1ccc(Nc2c(-c3c[nH]c4ccccc34)nc3cc(C)ccn23)cc1 do in these assays?
p53ts 39C tox: inconclusive; IkB signaling: inconclusive; p53ts 32C kill: -19%; Peg3 imprint: 3%[10.9 µM]

How did O=C1C(Cl)=C(NCCN2CCOCC2)C(=O)c2ncccc21 do in these assays?
p53ts 39C tox: 5µM*; p53ts 32C kill: 3.2µM*; Peg3 imprint: -82%

Results for Cc1ccc(Nc2c3c(nc4ccccc24)CCC3)cc1F ?
p53ts 39C tox: -25%; IkB signaling: inconclusive; p53ts 32C kill: -10%; Peg3 imprint: -13%[10.9 µM]

Results for C=CC(=O)CC ?
p53ts 39C tox: -8%; IkB signaling: 3%; p53ts 32C kill: 8%[1.84 µM]; Peg3 imprint: 32µM*

Compound activity deposited in PubChem by National Center for Advancing Translational Sciences (NCATS).
